For three compounds, cell viability results are on record in the supplement of paper PMC10981050.

Values joined by “and” are separate entries in the source; they are usually repeats but may differ in a detail not shown here. Equal entries are not always repeated. Structures can show the parent of a compound that is named as a salt.

What all share (assay): cell viability relative to vehicle control; higher = less cytotoxic
Common to all, as to conditions: 10 µM

The subject of one assay is K562. The method, boiled down:
(§1)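 Four leukaemia lines, as CRISPR-edited mutant clones and isogenic wild-type clones, were tested against Selleck bioactive, kinase and epigenetic probe libraries after removal of identity-inconsistent compounds. Cells were exposed to a single 10 µM dose for 48 h, and CellTiter-Glo luminescence was then read. Viability was calculated relative to the on-plate vehicle control.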

Another assay concerns MARIMO. An outline of the steps: as §1
In a further assay the test system is MOLM14. The method, boiled down:
as §1

The test system of the next assay is OCI-AML2. An outline of the steps: as §1

With `COc1cc2c(cc1OC)[C@@H](Cc1ccc(O)c(Oc3cc4c(cc3OC)CCN(C)[C@@H]4Cc3ccc(O)cc3)c1)N(C)CC2` [Liensinine], the cell viability (as a rule, a read-out of living cells in per cent, often relative to untreated cells) with K562 (SRSF2 genotype: SRSF2 P95H/wt) is 86.6% and 83%; in the assay on K562 (SRSF2 genotype: SRSF2 wt/wt), 78.5%; in the assay with MARIMO (SRSF2 genotype: SRSF2 P95H/wt), 63.3%; in the assay with MARIMO (SRSF2 genotype: SRSF2 wt/wt), 74.6%; in the assay on MOLM14 (SRSF2 genotype: SRSF2 P95H/wt) it was 69.1%; in the assay on MOLM14 (SRSF2 genotype: SRSF2 wt/wt) it was 83.3%. Also, the cell viability was 63.2% in the assay on OCI-AML2 (SRSF2 genotype: P95H/wt) and 59.9% in the assay with OCI-AML2 (SRSF2 genotype: wt/wt).

Regarding `CCCN1CCCC[C@H]1C(=O)Nc1c(C)cccc1C` [Ropivacaine HCl], the cell viability with K562 (SRSF2 genotype: SRSF2 P95H/wt) was 91% and 94.8%; in the assay with K562 (SRSF2 genotype: SRSF2 wt/wt) it was 94.2%; in the assay on MARIMO (SRSF2 genotype: SRSF2 P95H/wt) it was 99.7%; in the assay with MARIMO (SRSF2 genotype: SRSF2 wt/wt), 89%; in the assay with MOLM14 (SRSF2 genotype: SRSF2 P95H/wt) it was 95%; in the assay with MOLM14 (SRSF2 genotype: SRSF2 wt/wt), 95.4%. Further, the cell viability is 98% with OCI-AML2 (SRSF2 genotype: P95H/wt) and 95.6% in the assay with OCI-AML2 (SRSF2 genotype: wt/wt).

On to `Cc1ccc(C(=O)c2cc(O)c(O)c([N+](=O)[O-])c2)cc1` [Tolcapone], for which the cell viability is 107% and 113% with K562 (SRSF2 genotype: SRSF2 P95H/wt); 112% in the assay on K562 (SRSF2 genotype: SRSF2 wt/wt); 109% in the assay on MARIMO (SRSF2 genotype: SRSF2 P95H/wt); 111% in the assay with MARIMO (SRSF2 genotype: SRSF2 wt/wt); 106% with MOLM14 (SRSF2 genotype: SRSF2 P95H/wt); 109% with MOLM14 (SRSF2 genotype: SRSF2 wt/wt). Also, the cell viability in the assay on OCI-AML2 (SRSF2 genotype: P95H/wt) turned out to be 113%; in the assay with OCI-AML2 (SRSF2 genotype: wt/wt), 97.3%.
